The source of these data is PubChem BioAssay (NCI).

The nature of assay [1]: NCI Yeast Anticancer Drug Screen. Data for the rad50 strain (AID 155).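 Note: 0% = growth of vehicle-only cultures of the same strain.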 The settings on record: S. cerevisiae rad50 strain growth inhibition, active compounds read high. Summed up: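 DNA repair mutant yeast, compound exposure, growth read-out; inhibition is taken relative to vehicle.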
Assay [2] can be described thus: NCI Yeast Anticancer Drug Screen. Data for the mec2-1 strain (AID 157). As to conditions: S. cerevisiae mec2-1 strain, active compounds read high. Summed up: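 Mutant yeast (mec2-1) grown with compound; growth inhibition relative to vehicle control reported.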
Assay [3] can be described thus: NCI Yeast Anticancer Drug Screen. Data for the sgs1 mgt1 strain (AID 161).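 Note: 0% = growth of cultures given vehicle only.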 As to conditions: S. cerevisiae sgs1 mgt1 strain, active compounds read high. Summed up: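 Yeast cells carrying a defined DNA-repair defect were exposed to test compounds. Growth inhibition was measured relative to vehicle-treated controls.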
Assay [4] is described as follows: NCI Yeast Anticancer Drug Screen. Data for the cln2 rad14 strain (AID 165).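 Note: 0% = growth equal to vehicle treated cultures.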 The settings on record: S. cerevisiae cln2 rad14 strain, active compounds read high. Summed up: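 Readout is yeast growth inhibition versus vehicle-treated controls, using a strain with cln2 and rad14 alterations exposed to compound.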
Assay [5] is described as follows: NCI Yeast Anticancer Drug Screen. Data for the bub3 strain (AID 167). As to conditions: S. cerevisiae bub3 mutant strain, active compounds read high. Summed up: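 In this screen, a yeast mutant lacking normal mitotic checkpoint function is challenged with compound. Relative growth versus vehicle gives the inhibition value.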
A short description of assay [6]: NCI Yeast Anticancer Drug Screen. Data for the mlh1 rad18 strain (AID 175). The settings on record: S. cerevisiae mlh1 rad18 strain growth inhibition, active compounds read high. Summed up: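 Genetically defined yeast (DNA repair-deficient) exposed to compounds; growth inhibition determined relative to vehicle.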
Setting [7] is: at 5.0 µM (retest, dose inferred, filed as 0.5).
The mark [8] stands for this setting: at 50.0 µM (retest, dose inferred, filed as 5.0).

The panel holds about 79,000 compounds, 15% with a hit somewhere; the sample as a whole holds those more often. A number with no mark means an inactive call. Active and inactive are the calls of the source. Cut-off read from the data, not from the text of the source: active = growth inhibition above about 70%; inactive = the rest.

Turning to `O=C1CCCC/C1=C/c1ccc(Cl)cc1`, the growth inhibition in assay [1] (setting [7]) was -151%; in assay [1] (setting [8]), 35%; in assay [1] (at 50.0 µM), 87.3% (active); in assay [2] (setting [7]) it was -49%; in assay [2] (setting [8]) it was -13%; in assay [2] (at 50.0 µM) it was 81.2% (active). The growth inhibition in assay [3] (setting [7]) was -64%; in assay [3] (setting [8]), 35%; in assay [3] (at 50.0 µM), 82% (active); in assay [4] (setting [7]) it was -57%; in assay [4] (setting [8]), -37%; in assay [4] (at 50.0 µM), 33%. Also, the growth inhibition was -64% in assay [5] (setting [7]); 27% in assay [5] (setting [8]); 73.7% (active) in assay [5] (at 50.0 µM); -229% in assay [6] (setting [7]); 36% in assay [6] (setting [8]); 90.8% (active) in assay [6] (at 50.0 µM).
On to `COC(=O)N/N=C(\c1ccc(O)cc1)C(C)C1(O)C(=O)Nc2ccccc21` (configuration not stated), for which the growth inhibition in assay [1] (setting [7]) was -16%; in assay [1] (setting [8]), 35%; in assay [1] (at 50.0 µM), -19.5%; in assay [2] (setting [7]) it was 6%; in assay [2] (setting [8]) it was 20%; in assay [2] (at 50.0 µM), 7.45%. Also, the growth inhibition in assay [3] (setting [7]) was 7%; in assay [3] (setting [8]), 26%; in assay [3] (at 50.0 µM) it was 16.9%; in assay [4] (setting [7]) it was -2%; in assay [4] (setting [8]) it was 23%; in assay [4] (at 50.0 µM), -30.2%. Moreover, the growth inhibition in assay [5] (setting [7]) is 1%; in assay [5] (setting [8]), 34%; in assay [5] (at 50.0 µM), -0.8%; in assay [6] (setting [7]) it was -3%; in assay [6] (setting [8]), 28%; in assay [6] (at 50.0 µM) it was 14.2%.
For `NS(=O)(=O)c1ccc(-n2cccc2)cc1`, the growth inhibition was 0% in assay [1] (setting [7]); -4% in assay [1] (setting [8]); 10.6% in assay [1] (at 50.0 µM); -2% in assay [2] (setting [7]); -3% in assay [2] (setting [8]); -11.3% in assay [2] (at 50.0 µM). Also, the growth inhibition is -1% in assay [3] (setting [7]); -3% in assay [3] (setting [8]); -1.6% in assay [3] (at 50.0 µM); 1% in assay [4] (setting [7]); -1% in assay [4] (setting [8]); 56.6% in assay [4] (at 50.0 µM). Moreover, the growth inhibition in assay [5] (setting [7]) was -6%; in assay [5] (setting [8]), -7%; in assay [5] (at 50.0 µM), 23.5%; in assay [6] (setting [7]) it was -2%; in assay [6] (setting [8]), -3%; in assay [6] (at 50.0 µM) it was 7.7%.
For `CN(C)CC1CC/C(=C\c2ccc(Cl)c(Cl)c2)C1=O` (configuration not stated), the growth inhibition in assay [1] (setting [7]) was 21%; in assay [1] (setting [8]) it was 98% (active); in assay [1] (at 50.0 µM), 93.1% (active); in assay [2] (setting [7]) it was 44%; in assay [2] (setting [8]), 99% (active); in assay [2] (at 50.0 µM), 93.6% (active). Further, the growth inhibition is 25% in assay [3] (setting [7]); 98% (active) in assay [3] (setting [8]); 92.4% (active) in assay [3] (at 50.0 µM); 37% in assay [4] (setting [7]); 99% (active) in assay [4] (setting [8]); 91.3% (active) in assay [4] (at 50.0 µM). Also, the growth inhibition is 74% (active) in assay [5] (setting [7]); 99% (active) in assay [5] (setting [8]); 91.5% (active) in assay [5] (at 50.0 µM); 84% (active) in assay [6] (setting [7]); 99% (active) in assay [6] (setting [8]); 90.2% (active) in assay [6] (at 50.0 µM).
On to `CC(=O)Oc1ccc(N=[N+]([O-])c2ccc(OC(C)=O)cc2)cc1`, for which the growth inhibition in assay [1] (setting [7]) is 5%; in assay [1] (setting [8]), 12%; in assay [1] (at 50.0 µM) it was 1.95%; in assay [2] (setting [7]), 13%; in assay [2] (setting [8]), 40%; in assay [2] (at 50.0 µM) it was -2.6%. Also, the growth inhibition in assay [3] (setting [7]) is 2%; in assay [3] (setting [8]), 19%; in assay [3] (at 50.0 µM), 45.6%; in assay [4] (setting [7]), 10%; in assay [4] (setting [8]), 23%; in assay [4] (at 50.0 µM), 18.4%. Further, the growth inhibition was -4% in assay [5] (setting [7]); 2% in assay [5] (setting [8]); 14.7% in assay [5] (at 50.0 µM); -1% in assay [6] (setting [7]); 5% in assay [6] (setting [8]); -13% in assay [6] (at 50.0 µM).
For `CC[Si](CC)(CC)c1ccc(CCNCCS)s1`, the growth inhibition in assay [1] (setting [7]) was -1%; in assay [1] (setting [8]), 96% (active); in assay [1] (at 50.0 µM), 97.4% (active); in assay [2] (setting [7]), 32%; in assay [2] (setting [8]) it was 99% (active); in assay [2] (at 50.0 µM), 98.7% (active). Further, the growth inhibition was 52% in assay [3] (setting [7]); 98% (active) in assay [3] (setting [8]); 98.2% (active) in assay [3] (at 50.0 µM); 8% in assay [4] (setting [7]); 97% (active) in assay [4] (setting [8]); 98% (active) in assay [4] (at 50.0 µM). Besides, the growth inhibition in assay [5] (setting [7]) was 19%; in assay [5] (setting [8]), 99% (active); in assay [5] (at 50.0 µM) it was 98.4% (active); in assay [6] (setting [7]) it was 49%; in assay [6] (setting [8]), 97% (active); in assay [6] (at 50.0 µM), 98.3% (active).
Consider `CN(C)CC/C(=N\Nc1ccc(Cl)c(Cl)c1)c1ccccc1`, for which the growth inhibition is 88% (active) in assay [1] (setting [7]); 99% (active) in assay [1] (setting [8]); 99.5% (active) in assay [1] (at 50.0 µM); 69% in assay [2] (setting [7]); 100% (active) in assay [2] (setting [8]); 97.9% (active) in assay [2] (at 50.0 µM). The growth inhibition in assay [3] (setting [7]) is 98% (active); in assay [3] (setting [8]), 100% (active); in assay [3] (at 50.0 µM), 99.6% (active); in assay [4] (setting [7]) it was 34%; in assay [4] (setting [8]), 99% (active); in assay [4] (at 50.0 µM) it was 99.5% (active). Also, the growth inhibition in assay [5] (setting [7]) was 82% (active); in assay [5] (setting [8]), 100% (active); in assay [5] (at 50.0 µM) it was 99.6% (active); in assay [6] (setting [7]), 95% (active); in assay [6] (setting [8]), 99% (active); in assay [6] (at 50.0 µM), 99.2% (active).
As to `O=C1CSC(=S)N1c1cccc(Cl)c1`, the growth inhibition was 20% in assay [1] (setting [7]); 28% in assay [1] (setting [8]); 40.5% in assay [1] (at 50.0 µM); 15% in assay [2] (setting [7]); 23% in assay [2] (setting [8]); 86% (active) in assay [2] (at 50.0 µM). For the same compound, the growth inhibition is 13% in assay [3] (setting [7]); 94% (active) in assay [3] (setting [8]); 79.6% (active) in assay [3] (at 50.0 µM); 9% in assay [4] (setting [7]); 73% (active) in assay [4] (setting [8]); 19.4% in assay [4] (at 50.0 µM). For the same compound, the growth inhibition is 8% in assay [5] (setting [7]); 92% (active) in assay [5] (setting [8]); 70.2% (active) in assay [5] (at 50.0 µM); 24% in assay [6] (setting [7]); 48% in assay [6] (setting [8]); 91.7% (active) in assay [6] (at 50.0 µM).
As for `O=C(/C=C/c1cccc2ccccc12)c1cccc([N+](=O)[O-])c1`, the growth inhibition in assay [1] (setting [7]) is 11%; in assay [1] (setting [8]), -10%; in assay [1] (at 50.0 µM), 12.3%; in assay [2] (setting [7]), -25%; in assay [2] (setting [8]), -15%; in assay [2] (at 50.0 µM), -4.05%. In addition, the growth inhibition in assay [3] (setting [7]) is -2%; in assay [3] (setting [8]), 2%; in assay [3] (at 50.0 µM), 14.3%; in assay [4] (setting [7]) it was 7%; in assay [4] (setting [8]), 5%; in assay [4] (at 50.0 µM), 0%. Also, the growth inhibition in assay [5] (setting [7]) is -8%; in assay [5] (setting [8]), -12%; in assay [5] (at 50.0 µM) it was -5.2%; in assay [6] (setting [7]) it was -12%; in assay [6] (setting [8]) it was -51%; in assay [6] (at 50.0 µM), -5.35%.
